{
  "source": "PubChem BioAssay AID933",
  "about": "(National Center for Advancing Translational Sciences (NCATS), 2009)",
  "note": "Records with an inconclusive call do not appear. Where a call stands in place of a potency, no number is given. Unmarked numbers belong to inactive results. Activity calls are given as the source filed them. Calls come from the whole dose curve; as a rule, active = well fitted activation curve with a large enough effect in the signal ratio, with a control signal flat; inconclusive = small, poorly fitted or top-dose-only effect, or a change in a side signal; inactive = flat fitted curve, though single readings scatter; the % refers to the signal ratio. Potency is the fitted concentration of half-maximal effect.",
  "data": [
    {"molecular_target": "Thyrotropin receptor (Homo sapiens) (UniProt P16473)", "sequence (P16473 whole entry, looked up)": "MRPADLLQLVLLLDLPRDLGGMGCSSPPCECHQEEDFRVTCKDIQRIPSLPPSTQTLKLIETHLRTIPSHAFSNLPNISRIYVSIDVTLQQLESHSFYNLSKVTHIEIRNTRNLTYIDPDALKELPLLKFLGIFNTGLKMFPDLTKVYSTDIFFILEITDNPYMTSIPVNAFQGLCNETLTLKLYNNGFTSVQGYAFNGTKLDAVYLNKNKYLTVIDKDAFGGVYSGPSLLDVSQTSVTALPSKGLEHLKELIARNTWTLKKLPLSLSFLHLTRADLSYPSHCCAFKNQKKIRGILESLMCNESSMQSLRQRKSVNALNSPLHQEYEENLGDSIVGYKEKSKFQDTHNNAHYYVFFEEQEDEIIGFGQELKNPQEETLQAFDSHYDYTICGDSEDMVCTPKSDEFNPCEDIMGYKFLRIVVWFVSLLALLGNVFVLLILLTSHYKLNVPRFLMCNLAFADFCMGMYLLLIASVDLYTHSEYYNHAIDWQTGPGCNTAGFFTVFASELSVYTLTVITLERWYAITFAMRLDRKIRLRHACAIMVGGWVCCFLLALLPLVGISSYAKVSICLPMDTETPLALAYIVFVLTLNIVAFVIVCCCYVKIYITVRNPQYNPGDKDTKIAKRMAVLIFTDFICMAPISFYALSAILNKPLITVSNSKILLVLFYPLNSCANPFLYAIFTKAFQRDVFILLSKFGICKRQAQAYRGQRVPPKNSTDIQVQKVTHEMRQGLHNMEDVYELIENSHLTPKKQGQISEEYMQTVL", "experiment": "Secondary Concentration-Response Assay for Agonists of the Thyroid Stimulating Hormone Receptor: HTRF Activity Detection", "details": "HEK293-TSHR cells, cAMP HTRF ratio, 30 min; series mostly up to 91.7 µM", "how_it_was_run": "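cAMP accumulation was detected by antibody-based HTRF, excitation 330 nm, emissions 615 and 660 nm. Compounds acted for 30 min at room temperature on stably TSHR-transfected HEK 293 cells, with phosphodiesterase inhibitor RO 20-1724 (100 uM) in the medium.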", "values": [
      {"smiles": "COc1ccc(CN2C(=O)N(c3ccccc3)C(=O)C2c2ccccc2)cc1COc1ccc(NC(C)=O)cc1", "note": "(stereo not given)", "Potency": "inactive"},
      {"smiles": "COc1ccc(C2Nc3ccccc3C(=O)N2Cc2ccccc2OC)cc1COc1ccc(NC(C)=O)cc1", "note": "(stereo not given)", "Potency": "inactive"},
      {"smiles": "CCCN1C(=O)c2ccccc2NC1c1ccc(OC)c(CSc2ccccn2)c1", "note": "(stereo not given)", "Potency": "inactive"},
      {"smiles": "COc1ccc(C2Nc3ccccc3C(=O)N2Cc2ccccc2)cc1COc1ccc(NC(=O)c2ccccc2)cc1", "note": "(stereo not given)", "Potency": "inactive"},
      {"smiles": "COc1ccc(C2Nc3ccccc3C(=O)N2Cc2ccco2)cc1COc1ccccc1", "note": "(stereo not given)", "Potency": "inactive"},
      {"smiles": "CC(=O)Nc1cccc(OCc2cccc(C3Nc4ccccc4C(=O)N3Cc3ccco3)c2)c1", "note": "(stereo not given)", "Potency": "inactive"},
      {"smiles": "CC(=O)Nc1ccc(S(=O)(=O)N(C)c2ccccc2)cc1", "activation": "-0.796% [at 0.00035 µM]"},
      {"smiles": "CCOc1cc(C2Nc3ccccc3C(=O)N2c2ccccc2)ccc1O", "note": "(stereo not given)", "Potency": "inactive"},
      {"smiles": "COc1ccc(S(=O)(=O)NCCC(=O)NCc2ccc(F)cc2)cc1", "activation": "-0.0801% [at 0.00035 µM]"},
      {"smiles": "CCN(CC)CCN1C(=O)c2ccccc2NC1c1ccccc1F", "note": "(stereo not given)", "Potency": "inactive"},
      {"smiles": "CCCS(=O)(=O)N1CCN(C(=O)c2ccc(-c3ccccc3)cc2)CC1", "activation": "0.323% [at 0.00035 µM]"},
      {"smiles": "COc1cc(C2Nc3ccccc3C(=O)N2c2ccccc2OC)ccc1O", "note": "(stereo not given)", "Potency": "inactive"},
      {"smiles": "COc1ccc(C(=O)N(Cc2ccco2)Cc2cccs2)c(O)c1", "Potency": "50.1 µM (active)"},
      {"smiles": "CC1(C)c2ccccc2N2CC(=O)NC21/C=C/c1ccco1", "note": "(stereo not given)", "activation": "1.29% [at 0.00035 µM]"},
      {"smiles": "O=C(COC(=O)C12CC3CC(CC(O)(C3)C1)C2)NCc1ccco1", "Potency": "inactive"},
      {"smiles": "COc1ccc(C2Nc3ccccc3C(=O)N2Cc2ccco2)cc1COc1ccc([N+](=O)[O-])cc1", "note": "(stereo not given)", "Potency": "inactive"},
      {"smiles": "COc1ccc(N2C(=O)c3ccccc3NC2c2ccc(OC)c(COc3ccccc3F)c2)cc1", "note": "(stereo not given)", "Potency": "inactive"},
      {"smiles": "CCOC(=O)CCc1c(C)nc2c(c(C)nn2C(C)(C)C)c1C", "activation": "0.0158% [at 0.00035 µM]"},
      {"smiles": "O=C(COC(=O)C12CC3CC(CC(Br)(C3)C1)C2)NCc1ccco1", "Potency": "10 µM (active)"},
      {"smiles": "CC1(C)CC2CC(C)(CN2S(=O)(=O)c2ccc(N)cc2)C1", "note": "(stereo not given)", "activation": "-0.162% [at 0.00035 µM]"},
      {"smiles": "O=C(c1ccccc1O)N(Cc1ccccc1)Cc1cccs1", "Potency": "inactive"},
      {"smiles": "COc1ccc(C2Nc3ccccc3C(=O)N2Cc2ccccc2)cc1COc1ccc(Cl)cc1Cl", "note": "(stereo not given)", "Potency": "inactive"},
      {"smiles": "CCOc1cc(C2Nc3ccccc3C(=O)N2Cc2ccco2)ccc1OCc1ccccc1Cl", "note": "(stereo not given)", "Potency": "inactive"},
      {"smiles": "O=C1CC(c2ccco2)CC2=C1C(c1ccc(O)cc1)n1nc(C(F)(F)F)nc1N2", "note": "(stereo not given)", "Potency": "inactive"},
      {"smiles": "COc1ccc(C2Nc3ccccc3C(=O)N2c2ccccc2)cc1Cn1cc([N+](=O)[O-])cn1", "note": "(stereo not given)", "Potency": "inactive"},
      {"smiles": "COc1ccc(C2Nc3ccccc3C(=O)N2Cc2ccco2)cc1", "note": "(stereo not given)", "Potency": "inactive"},
      {"smiles": "O=C(Nc1ccccn1)NC12CC3CC(CC(C3)C1)C2", "activation": "0.487% [at 0.00035 µM]"},
      {"smiles": "Cc1ccccc1-n1nc(C)c2cc(C(=O)N3CCN(S(=O)(=O)c4ccc(F)cc4)CC3)sc21", "activation": "0.202% [at 0.00035 µM]"},
      {"smiles": "N#Cc1ccc(C(=O)N(Cc2ccco2)Cc2cccs2)cc1", "Potency": "inactive"},
      {"smiles": "COc1ccc(C2Nc3ccccc3C(=O)N2Cc2ccco2)cc1COc1ccccc1F", "note": "(stereo not given)", "Potency": "inactive"},
      {"smiles": "CCCN1C(=O)c2ccccc2NC1c1ccc(OC)cc1O", "note": "(stereo not given)", "Potency": "inactive"},
      {"smiles": "CC(c1ccco1)N(C(=O)c1ccc(Cl)s1)c1ccccn1", "note": "(stereo not given)", "activation": "0.422% [at 0.00035 µM]"},
      {"smiles": "COc1ccc(C2Nc3ccccc3C(=O)N2Cc2ccccc2)cc1COc1ccc(F)cc1", "note": "(stereo not given)", "Potency": "inactive"},
      {"smiles": "COc1ccc(C2Nc3ccccc3C(=O)N2Cc2cccc(-c3ccccc3)c2)cc1COc1ccc(NC(C)=O)cc1", "note": "(stereo not given)", "Potency": "2.24 µM (active)"},
      {"smiles": "CCN(CC)CCN1C(=O)c2ccccc2NC1c1cc(OC)c(OC)c(OC)c1", "note": "(stereo not given)", "Potency": "inactive"}
    ]}
  ]
}
